MARV entry inh = inhibitors of Marburg virus binding or cell entry | AID 540276 | actives 1.8% (n = 300,000) | Potency, µM (doses to about 37.8 µM), without a hit: top-dose activity change, negative = inhibition, usual class: inhibitors | Marburg virus pseudotyped entry inhibition, cell reporter; calls by dose curve; tested in HEK293 cells; further: potency means the concentration at half of the fitted maximal effect; on the % scale 0 is the no-effect control and ±100 the full control effect
HCMV antiviral = inhibitors of human cytomegalovirus; actives 4.5% (n = 410,000); HFF cells, HCMV-luciferase reporter, 72 h; hits give low values; AID 1259415; activity change, negative = inhibition, % at 57.5 µM; in the data active means activity change below about -60%; inconclusive means no clear call, values can overlap the other calls; inactive means above about -39%; further: on the % scale 0 is the no-effect control and ±100 the full control effect
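After 16 h attachment at 37C, HFF cells received test compound and HCMV-luciferase (1 PFU/cell); reporter luminescence read 72 h later, data normalized against buffer-only and known inhibitor Salinomycin.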
SARS PLpro yeast = inhibitors of SARS-CoV papain-like protease in yeast; actives 0.19% (n = 330,000); S. cerevisiae expressing SARS-CoV PLpro, growth rescue; AID 485353; Potency, µM (highest dose often 32.9 µM), inactives show top-dose activity, positive = growth rescue, actives largely listed as activators; calls by dose curve; further: potency means the concentration at half of the fitted maximal effect; 0% is about no effect; nearly all actives have a fitted effect of over 55% in size
FMDV inh = blocks foot and mouth disease virus; FMDV antiviral cell-based qHTS; Potency, µM (series often up to 57.9 µM), inactives show top-dose activity change, negative = inhibition, most hits filed as inhibitors; actives 1.2% (n = 410,000); calls by dose curve; tested in HEK293T cells; further: read-out not given here; potency means the concentration at half of the fitted maximal effect; on the % scale 0 is the no-effect control and ±100 the full control effect; nearly all actives have a fitted effect of over 45% in size
LASV entry inh = blocks Lassa virus binding to or entry into cells; Potency, µM (series often up to 37.9 µM), inactives show at the top dose activity change, negative = inhibition, hits mostly inhibitors; Lassa virus pseudotype entry inhibition, cell reporter; actives 1.2% (n = 300,000); calls by dose curve; tested in HEK293 cells; further: potency means the concentration at half of the fitted maximal effect; on the % scale 0 is the no-effect control and ±100 the full control effect; nearly all actives have a fitted effect of over 50% in size
HCV inh = HCV inhibition; Potency, µM (series often up to 41.8 µM), for inactives: top-dose activity change, negative = inhibition, actives largely listed as inhibitors; actives 3.4% (n = 340,000); Huh7.5.1 HCVcc-Cre infection, luciferase reporter, 44 h; AID 651820; active means well fitted inhibition curve with a large enough effect; inconclusive means small, poorly fitted or top-dose-only effect, or another doubt; inactive means no such curve, though single readings can be large or run the other way; further: potency means the concentration at half of the fitted maximal effect; on the % scale 0 is the no-effect control and ±100 the full control effect
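Whole-lifecycle infectious HCVcc-Cre system; cells 1,000/well, compound then virus (~0.5 moi) added 4 h after plating, 44 h culture. Luciferase read 15 sec following 15 min substrate incubation, room temp.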
Active calls of the source: *; ? = inconclusive; . = not tested or not shown; + = active, no number; [ ] = remark or other dose. Sampled rows, rich in hits. Any-hit rate of the full collection: about 8%.

SMILES	MARV entry inh	HCMV antiviral	SARS PLpro yeast	FMDV inh	LASV entry inh	HCV inh
COc1cc(OC)c(C2CC(=O)Nc3ccc4ccccc4c32)cc1OC (stereo unspecified)	?	25	.	21%	29%[46.1 µM]	.
CN1CCN(c2ncc3nc(-c4cc(F)cc(F)c4)c(=O)n(-c4ccccc4)c3n2)CC1	.	.	.	-16%	.	.
CCOC(=O)c1cc2c(=O)n3ccccc3nc2n(Cc2ccco2)c1=NC(=O)c1cc(C)cc(C)c1	27%[46.1 µM]	-77*	.	0%	?	.
CC1(C)CCC2=C(O1)c1ccccc1C(=O)C2=O	13µM*	.	.	?	.	.
COc1cccc(C(=O)NCc2nc(-c3cccc(NC(=O)c4ccoc4C)c3)oc2C)c1OC	.	.	.	20µM*	.	.
Cc1nc([N+](=O)[O-])c(C(=O)OCc2ccccc2Br)n1C	-10%[46.1 µM]	-35	-3%	-19%	?	-10%
Cc1cc2nc(Sc3c([N+](=O)[O-])nc(C)n3Cc3ccccc3)[nH]c2cc1C	?	12	9%	32µM*	1%	-12%
O=C1c2ccc(O)c(O)c2C(=O)c2c(O)ccc(O)c21	.	.	.	22µM*	.	.
CCC[C@H]1[C@@H](NS(=O)(=O)c2ccc(NC(C)=O)cc2)CC[C@@]23CCCN2C(=O)CCC[C@@H]13	.	-8	.	.	.	.
O=C1C(c2ccnc3ccccc23)=C(O)c2ccccc21	?	-27	-33%	-82%	2.8µM*	-18%
O=C(CCCCn1c(=O)[nH]c2ccsc2c1=O)N1CCN(c2cccc(C(F)(F)F)c2)CC1	?	?	.	40µM*	-17%[46.1 µM]	.
CC(C)CN(C(=O)COC(=O)C12CC3CC(CC(O)(C3)C1)C2)c1c(N)n(Cc2ccccc2)c(=O)[nH]c1=O	.	?	.	-2%	.	.
COc1cccc(C(C(=O)NC2CCCCC2)N(CCN2CCOCC2)C(=O)C2COc3ccccc3O2)c1 (stereo unspecified)	13%[46.1 µM]	2	0%	4%	23%	5%
Cc1cc(C(=O)COC(=O)c2ccco2)c(C)n1Cc1ccco1	?	3	-7%	8.9µM*	15µM*	8%
CC(=O)Nc1sc(N/N=C/c2ccccc2)nc1-c1ccc(C)cc1	6%	-9	3%	37%	14%	?
O=C(Nc1ccc2nc3n(c(=O)c2c1)CCCCC3)c1cccc(C(F)(F)F)c1	20%[46.1 µM]	-69*	.	?	?	.
CCCCN(CCCNC(=O)c1c(C)cc(=O)oc1C)c1ccccc1	-4%	24	1%	-1%	0%	4µM*
O=C(NCc1ccc(F)cc1)c1ccc(Nc2nc3ccccc3n3nnnc23)cc1	-18%[46.1 µM]	-34	.	4%	10%[46.1 µM]	.
CCOc1cc(-c2nnc(SCC(=O)Nc3ccc(F)c(F)c3)nc2-c2ccc(OC)c(OCC)c2)ccc1OC	.	8	.	-29%	8%[46.1 µM]	.
O=S(=O)(c1ccc2ccccc2c1)N1CCC(c2nc(-c3ccncc3)no2)CC1	?	-73*	0%	?	-13%	8.9µM*
COc1ccc(NC(=O)CSc2nc(C)c3c(c2C#N)CCCC3)cc1	-14%	?	5%	-17%	-13%	-29%
COc1ccccc1NC(=O)C1CCN(S(=O)(=O)c2ccc3c(c2)NC(=O)C(C)S3)CC1 (stereo unspecified)	.	0	-2%	?	.	?
COC(=O)C1=C(C)C(=O)[C@]2(O)c3ccccc3N(C)[C@]12C	18%[14.2 µM]	.	.	.	.	.
CCOc1ccc(S(=O)(=O)N(CC)CC(=O)NC2CC2)cc1	?	43	?	-11%	22%[46.1 µM]	5%
COc1ccc(-n2c(C)cc(/C=C/c3nc(O)c([N+](=O)[O-])c(=O)[nH]3)c2C)cc1	7%[46.1 µM]	-61*	0%	1%	-5%	7%
SMILES	MARV entry inh	HCMV antiviral	SARS PLpro yeast	FMDV inh	LASV entry inh	HCV inh
Cc1nnc(SCC(=O)Nc2sc3c(c2C(=O)c2ccccc2)CCCC3)s1	18%	-62*	-35%	-9%	-11%	?
Cn1c(=O)n(Cc2ccccc2Cl)c(=O)c2c1nc1n2CCN1c1ccccc1	.	-34	.	-1%	-16%[46.1 µM]	.
COc1ccc(CNC(=O)C[C@H]2C[C@H](C(=O)N3CCCCC3)[C@@]3(C)c4[nH]c5ccc(Cl)cc5c4CCN3C2=O)cc1OC	2%	-24	-5%	-28%	.	14µM*
Cc1[nH]c(=S)[nH]c(=O)c1CCOc1ccccc1	-16%	-12	-5%	-3%	-19%	-2%
CC(=O)c1cccc(NC(=O)C2Cc3c(-c4cccc(F)c4)ccnc3O2)c1 (stereo unspecified)	.	-33	.	-5%	.	.
Cc1csc(SCC(=O)Nc2cccc(C)c2C)n1	12%	-64*	0%	2%	2%	-1%
COc1ccc(-n2c(=O)[nH]cc(C(=O)Nc3ccccc3)c2=O)cc1	.	-64*	6%	-7%	.	12%
Cc1cccc(Nc2ncccc2C(=O)O)c1C	-3%	65	4%	9%	.	15%
Cc1c(CNCCc2ccc(S(N)(=O)=O)cc2)c(C(=O)O)c(C)n1Cc1ccc(Cl)cc1	18%[46.1 µM]	19	.	-14%	9%[46.1 µM]	.
C[C@@H]1CN=C(Nc2ccc(N(C)C)cc2)S1	8%	.	.	.	.	.
COc1ccc2c(c1)-c1nc(-n3ncc(C(=O)NCc4cccc(C)n4)c3C3CC3)ncc1CC2	.	.	.	-17%	.	.
COc1ccc(/C=N/NC(=O)c2ccc(C)cc2)cc1CN1CCN(c2ccc(F)cc2)CC1	20%	13	8%	-16%	25%	?
COc1cc(=O)n2c(c1C(=O)NC(C)c1ccco1)CCN(C(=O)c1[nH]c(C)cc1C)CC2 (stereo unspecified)	.	.	.	-7%	.	.
COc1ccc(NC(=O)c2ccc3c(c2)c(C)c(C)n3Cc2ccc(F)cc2)c(OC)c1	.	+	.	-12%	12%[46.1 µM]	.
CC(C)=CCC/C(C)=C/CO/N=C1\C[C@@H](O)[C@@H](O)[C@@H]2[C@@H]3C(=O)N(Cc4ccc5c(c4)OCO5)C(=O)[C@@H]3CC[C@H]12	-44%[14.2 µM]	.	.	.	.	.
O=C(c1ccco1)N1N=C(c2cccs2)CC1c1ccccc1O (stereo unspecified)	-27%	-68*	4%	?	-4%	-1%
NNc1nc(-c2ccccc2)cc(-c2ccccc2)n1	.	-36	-3%	-5%	.	13µM*
Cc1ccc2cc3c(nc2c1)N(c1ccccc1)CC3	-1%	?	0%	8%	11%	?
CCn1cc(C(=O)OCC(=O)Nc2ccc(C)c(Cl)c2)c(=O)c2ccc(C)nc21	-1%[46.1 µM]	9	.	3%	14%[46.1 µM]	.
CC(C(=O)Nc1ccc(O)cc1)c1cccc(C(=O)c2ccccc2)c1 (stereo unspecified)	?	-63*	1%	?	?	13µM*
CC(=O)OC1CC[C@]2(C#N)[C@H]3CC[C@]4(C)[C@H](C5C=CC(=O)O5)CCC4(O)C3CCC2(O)C1 (stereo partly specified)	.	-93*	-1%	?	.	2%
Cc1ccccc1NS(=O)(=O)c1ccc2[nH]cc(C(=O)NC3CCCCC3)c(=O)c2c1	.	36	-5%	-8%	?	.

Screening data deposited in PubChem BioAssay by National Center for Advancing Translational Sciences (NCATS).
